This is a sample that favours compounds with a hit; in the whole collection about 6% have one here.
Chronic BCR inh = chronic active BCR signaling inhibition; AID 493014; 340,000 compounds, 0.05% hits; Potency, µM (doses to about 46.1 µM), for inactives: at the highest dose activity change, negative = inhibition, most hits filed as inhibitors; ABC-DLBCL IkBa-CBG/CBR reporter, luminescence ratio, 4 h; active means well fitted inhibition curve with a large enough effect in the signal ratio, with a control signal flat, not every such curve was filed as active; inconclusive means small, poorly fitted or top-dose-only effect, or effect the other way, or a change in a side signal; the % refers to the signal ratio;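 further: potency means the concentration at half of the fitted maximal effect; plate controls were basal doxycycline-induced cells for no effect and cells given 10 µM MG132 for full effect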
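Compounds up to 46 uM were incubated four hours with TMD8 cells whose green CBG68 luciferase is fused to IkappaBalpha; red CBR luminescence normalised the signal, and concentration-effect curves were fitted to fusion, red and ratio data.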
D1 agonist = agonists of human D1 dopamine receptor | P21728 | HEK293 T-REx D1 cells, calcium flux, agonist mode | activation, % at 2 µM | 360,000 compounds, 1% hits; in the data active means activation above about 30%; further: 0% is about no effect
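Inducible HEK293 T-REx D1 cells, force-coupled to calcium signalling, were plated at 4000 cells/well with tetracycline and held overnight at 30 C. After no-wash calcium dye loading, compound-evoked calcium rise over 180 s flagged agonists.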
D1 antag = blocks dopamine activation of the human D1 receptor; P21728; HEK293 TREx D1 cells, calcium flux, dopamine EC80; hits give low values; activity change, negative = inhibition, % at 10 µM; 360,000 compounds, 3.2% hits; in the data active means activity change below about -30%; further: on the % scale 0 is the no-effect control and ±100 the full control effect
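Allosteric or orthosteric antagonism assessed as attenuation of the calcium response to EC80 dopamine, added 180 s after compound, in induced HEK293 Trex D1 cells loaded with no-wash calcium dye.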
DRD3 antagonist = blocks the human D3 dopamine receptor; D3R cells, DiscoveRx beta-arrestin luminescence, antagonist mode; hits give low values; max response, negative = inhibition, %; 360,000 compounds, 2.5% hits; in the data active means max response below about -50%; inconclusive means no clear call, values can overlap the other calls; further: on the % scale 0 is the no-effect control and ±100 the full control effect
Target sequence (P35462 whole entry, looked up): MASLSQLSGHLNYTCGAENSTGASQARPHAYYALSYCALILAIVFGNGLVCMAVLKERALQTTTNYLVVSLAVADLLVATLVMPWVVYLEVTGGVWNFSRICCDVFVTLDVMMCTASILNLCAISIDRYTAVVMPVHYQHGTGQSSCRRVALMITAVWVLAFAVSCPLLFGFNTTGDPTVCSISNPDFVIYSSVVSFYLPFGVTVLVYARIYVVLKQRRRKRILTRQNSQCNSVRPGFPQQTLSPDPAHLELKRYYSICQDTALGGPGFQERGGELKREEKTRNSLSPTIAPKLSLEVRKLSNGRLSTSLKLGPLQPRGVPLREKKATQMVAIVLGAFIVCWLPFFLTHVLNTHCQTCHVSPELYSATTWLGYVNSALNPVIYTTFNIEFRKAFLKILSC
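Cells expressing the human receptor were seeded at 1500 cells/well, incubated overnight at 37 degrees C in 5% CO2, then exposed to library compounds with dopamine controls for 90 minutes at 37 degrees C before luminescent detection.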
D1 PAM = human D1 dopamine receptor positive modulation. P21728. HEK293 TREx D1 cells, calcium flux, dopamine EC20 potentiation. potentiation, % at 10 µM. 360,000 compounds, 0.036% hits; in the data active means potentiation above about 30%; further: 0% is about no effect
DRD3 agonist = agonists of human D3 dopamine receptor | P35462 | D3R DiscoveRx beta-arrestin cells, luminescence, 90 min | max activation, % | 410,000 compounds, 0.58% hits; in the data active means max activation above about 30%; further: 0% is about no effect
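Cells at 1500/well, incubated overnight, then treated with pinned compounds (dopamine as control) for 90 min at 37 degrees C. DiscoveRx reagent added for 30 - 60 minutes at room temperature; luminescence read.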
The depositor's hits bear a star; u = inconclusive; x = not tested or not shown.

SMILES | Chronic BCR inh | D1 agonist | D1 antag | DRD3 antagonist | D1 PAM | DRD3 agonist
CCN(c1ccccc1)S(=O)(=O)c1cccc(C(=O)NCC(c2cccs2)N(C)C)c1 (stereo not given) | -1% | 4 | 5 | -56* | 1 | -14
CCOC(=O)C1CCN(C(=O)c2[nH]c3ccc(OC)cc3c2C)CC1 | 1% | 2 | -67* | 3 | 1 | 12
C=C1CC[C@H](O)C/C1=C\C=C1/CCC[C@]2(C)[C@@H]([C@H](C)CCCC(C)C)CC[C@@H]12 | x | x | x | x | x | 6
CCOc1cc(C(=O)Nc2ccc(NC(=O)c3cc4ccccc4o3)c(OC)c2)cc(OCC)c1OCC | x | 0 | -2 | x | 0 | -4
COC(=O)C1=CN(Cc2ccc(F)cc2)C=C(C(=O)OC)C1c1cc(OC)c(OC)c(OC)c1 | -14% | 0 | -41* | 10 | -8 | 5
O=C(NCCc1ccc(Cl)cc1)c1cccs1 | -16% | 1 | -33* | -6 | 0 | -15
CSc1ccc(OC2(C)CCN(Cc3ccc(C(C)C)cc3)C2)cc1 (stereo not given) | x | x | x | -61* | x | -12
COc1cc(CNC2CCCC2)cc(OC)c1 | 11% | 4 | 6 | 11 | 4 | -4
COc1cc(C(=O)Nc2ccccc2OCc2cc(=O)n3c(C)csc3n2)cc(OC)c1OC | x | 0 | -18 | x | -1 | 3
O=C(Nc1ccccc1OCc1cc(=O)n2ccccc2n1)c1cccc(Br)c1 | x | -1 | -10 | x | -4 | -2
COc1cccc(NC(=O)Nc2ccc3snnc3c2)c1 | x | 37* | -19 | x | -3 | 4
O=C(NCC1CCCN1S(=O)(=O)c1cccs1)c1ccc(Cl)cc1 (stereo not given) | 1% | 2 | 4 | -11 | -3 | 0
Cc1ccc(CN2CCN(c3cccc4[nH]ccc34)CC2)cc1 | u | 9 | -21 | -82* | -17 | 30
C=CCNCC#CCOc1ccc(OC)cc1 | u | 0 | -9 | -62* | -2 | -5
Cc1ccc(NC(=O)c2cccc(NC(=O)N3CCSc4ncccc43)c2)cc1F | x | 0 | 9 | x | -4 | 3
C[C@H](O)[C@@]1(O)CC[C@H]2[C@@H]3CC[C@@H]4C[C@H](O)CC[C@]4(C)[C@H]3CC[C@@]21C | x | x | x | 3 | x | -3
O=C(Nc1ccc2c(c1)OCCO2)C(c1cc2ccccc2o1)N1CCN(C/C=C/c2ccccc2)CC1 (stereo not given) | x | x | x | -111* | x | -6
COc1ccc(S(=O)(=O)N2CCN(C(=O)c3ccc([N+](=O)[O-])o3)CC2)cc1 | -22% | -1 | -5 | 0 | -8 | 2
CCOc1ccccc1NC(=O)CN1CCC(C(=O)c2ccc(F)cc2)CC1 | 20% | 2 | 2 | u | -5 | -27
COC(=O)COc1ccc(S(=O)(=O)Nc2ccc3c(c2)OCO3)cc1 | u | 12 | -17 | -12 | -10 | -7
Cc1ccc(-n2nc(C)c(C(=O)NCCCN3CCN(c4cccc(Cl)c4)CC3)c2-n2cccc2)cc1 | x | 3 | -1 | x | -1 | -18
COc1cc(CNC2CCC(C)C2)cc(OC)c1 (stereo not given) | 0% | 1 | -48* | -12 | 0 | -14
COc1ccc(CNC(=O)c2nc(SC(C)C)ncc2Cl)cc1 | x | 1 | -26 | x | 1 | -14
C[C@H]1COC(=O)[C@@H](Cc2ccc(F)cc2)C/C=C\C[C@H](CC(=O)NCCO)C(=O)N1 | -2% | x | x | 3 | x | 9
Cc1cc(C)c(NC(=O)Cn2c(=O)n(CCC(=O)N3CCc4ccccc4C3)c(=O)c3ccccc32)c(C)c1 | x | 16 | -5 | x | 0 | -13
SMILES | Chronic BCR inh | D1 agonist | D1 antag | DRD3 antagonist | D1 PAM | DRD3 agonist
C=CCc1cc(F)c(S(=O)(=O)N2CCN(S(=O)(=O)c3ccc4c(c3)OCCO4)CC2)cc1F | x | 2 | -6 | x | -1 | x
O=C(CS(=O)c1ccccc1[N+](=O)[O-])Oc1ccc(Br)cc1 (stereo not given) | 5% | 2 | -1 | 6 | -5 | 5
CCOc1cc(CNCCc2ccc(S(N)(=O)=O)cc2)ccc1OCc1ccc(Cl)cc1 | -12% | 79* | -56* | 19 | -16 | -8
Cn1c(N)c(C(=O)Nc2cccc(Cl)c2)c(=O)n(C)c1=O | 5% | 0 | -5 | 20 | -2 | 3
O=P(O)(O)OCC(O)CO (stereo not given) | x | x | x | x | x | -10
CCOc1ccc(/C=N/N(C)c2ccccc2)cc1OC | u | 4 | -1 | -54* | -1 | 1
Cc1cccn2c(=O)cc(COc3ccc(NC(=O)C(C)Oc4ccccc4)cc3)nc12 (stereo not given) | x | 1 | -49* | x | -3 | 8
CCN(c1ccc(C)cc1C)S(=O)(=O)c1nnc(NC(=O)C(C)(C)C)s1 | -6% | 0 | 0 | -74* | -12 | -9
CC(=O)Nc1cccc(NC(=O)NC2CC(=O)N(c3ccc4c(c3)OCCO4)C2)c1 (stereo not given) | x | x | x | 0 | x | -10
COc1cc(OC)cc(C(=O)NC2CCN(CCCOc3ccccc3)CC2)c1 | -1% | 7 | -37* | -15 | -20 | -11
COc1ccc(CNC(=O)C[C@@H]2C[C@H]3c4cc(NC(=O)C5CCC5)ccc4O[C@H]3[C@@H](CO)O2)cc1 | x | x | x | 12 | x | -3
COc1ncnc2c1sc1nc(-c3ccccc3)c3c(c12)CCCC3 | u | 2 | 23 | 9 | 5 | 37*
CC1CCc2c(sc(NC(=O)CSc3ncnc4c3cnn4-c3ccccc3Cl)c2C#N)C1 (stereo not given) | -12% | 1 | -39* | 9 | -1 | -1
CCN(CC)CCOC(=O)c1ccc(NC(=O)Cn2ncc3c([nH]c4ccc(C)cc43)c2=O)cc1 | x | 1 | -12 | x | 1 | 3
O=C(c1ccc(Br)cc1)N1CCN(CCc2ccncc2)CC1 | x | 2 | -5 | x | 3 | -38
Nc1nc(N2CCCCC2)c(C=O)c(N2CCCCC2)n1 | 10% | 2 | -36* | -1 | -5 | -8
CN(Cc1cnccn1)Cc1ccccc1OCC(O)CN1CCc2ccccc2C1 (stereo not given) | -11% | 4 | -9 | -83* | -10 | -20
Cc1ccc(C(=O)N2c3ccc(C)cc3C(C)(c3ccccc3)CC2(C)C)cc1 (stereo not given) | x | -1 | 7 | x | 1 | 2
CCCc1nn2c(=O)cc(COC(=O)c3ccc(NC(=O)CCc4ccccc4)cc3)nc2s1 | x | 0 | -8 | x | -1 | -8
COc1ccc(Br)cc1/C=C/C(=O)Nc1ccc(C)cc1 | u | 3 | 8 | -75* | -1 | -32

Assay outcomes from PubChem.
